In ChEMBL document CHEMBL3433997, “St. Jude Leishmania screening dataset” (2016):

What was measured:
Assay type in all cases: functional
[1] = target: Solute carrier family 2, facilitated glucose transporter member 1 (Homo sapiens) (UniProt P11166); assay: ST_JUDE_LEISH: Cytotoxicity at 2uM final concentration against transgenic Leishmania Mexicana promastigotes LmGLUT1 that are glucose transport deficient and complemented with the human glucose transporter GLUT1. Activity is measured by DNA content using SYBR green in vitro
[2] = target: Hexose transporter 1 (Plasmodium falciparum) (UniProt O97467); assay: ST_JUDE_LEISH: Cytotoxicity at 2uM final concentration against transgenic Leishmania Mexicana promastigotes LmPfHT that are glucose transport deficient and complemented with the Plasmodium falciparum hexose transporter. Activity is measured by DNA content using SYBR green in vitro
[3] = target: Glucose transporter (Leishmania mexicana) (UniProt O61059); assay: ST_JUDE_LEISH: Cytotoxicity at 2uM final concentration against transgenic Leishmania Mexicana promastigotes LmGT2 that are glucose transport deficient and complemented with the L. Mexicana glucose transporter 2. Activity is measured by DNA content using SYBR green in vitro

Chain of Solute carrier family 2, facilitated glucose transporter member 1 (Homo sapiens) (P11166 whole entry): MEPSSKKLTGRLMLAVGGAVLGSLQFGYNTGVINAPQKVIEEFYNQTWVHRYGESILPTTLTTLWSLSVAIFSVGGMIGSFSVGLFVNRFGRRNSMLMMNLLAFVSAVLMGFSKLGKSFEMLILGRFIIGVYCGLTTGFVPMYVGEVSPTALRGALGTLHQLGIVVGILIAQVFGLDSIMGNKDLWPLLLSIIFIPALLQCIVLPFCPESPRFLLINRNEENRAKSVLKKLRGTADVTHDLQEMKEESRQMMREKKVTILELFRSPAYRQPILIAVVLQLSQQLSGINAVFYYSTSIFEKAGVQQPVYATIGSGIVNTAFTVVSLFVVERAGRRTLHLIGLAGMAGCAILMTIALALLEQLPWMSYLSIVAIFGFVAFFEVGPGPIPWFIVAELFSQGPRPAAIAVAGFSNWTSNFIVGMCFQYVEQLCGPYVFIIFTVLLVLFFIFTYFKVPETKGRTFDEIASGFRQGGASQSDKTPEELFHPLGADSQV

Structure (SMILES) | inhibition [1] [%] | inhibition [2] [%] | inhibition [3] [%]
COc1ccccc1-c1ccc(C(=O)NCC2CCCN(Cc3cccc(C(F)(F)F)c3)C2)s1 (stereo unspecified) | 6.82 | 8.99 | 7.33
c1ccc(C(c2cccs2)N2CCN(Cc3ccc(OCCCN4CCCCC4)cc3)CC2)cc1 (stereo unspecified) | 7.65 | 6.22 | 5.51
COc1ccc2nccc([C@@H](O)CN3CCC(NCc4cc5ccccc5cn4)CC3)c2n1 | 12.2 | 17.3 | 7.09
O=C(Cc1ccc[n+]([O-])c1)Nc1ccc(-c2cccc(-c3nc4cc(C(F)(F)F)ccc4[nH]3)c2)cc1 | 1.49 | 1.61 | -0.42
CS(=O)(=O)N1CC2(CCN(CCC(NC(=O)/C=C/c3ccccc3)c3ccc(Cl)c(Cl)c3)CC2)c2ccccc21 (stereo unspecified) | 2.11 | 0.3 | 1.25
CC(C)(NCc1ccc(OC(F)(F)F)cc1)c1nc(-c2ccc(Cl)c(O)c2)c(-c2ccncc2)[nH]1 | -0.58 | -0.36 | 1.94
CN1CCN(CCCN(Cc2cccc(-c3ccc(CNC4CCCC4)cc3)c2)C(=O)/C=C/c2ccccc2)CC1 | 6.1 | 7.29 | 4.93
CC(=NNC(=N)N)c1ccc2c(ccc3ccccc32)c1 | 2.47 | 1.59 | 0.58
CCCCc1ccc(Cc2cnc3nc(N)nc(N)c3c2C)cc1 | 11.6 | 23 | 15.6
O=C(NCC1CCC(C(=O)NC2CCCc3ccccc32)CC1)c1ccc(O)c(-c2cccc([N+](=O)[O-])c2)c1 (stereo unspecified) | 3.94 | 2.12 | 2.39
CC(CCCCC(=O)Nc1ccc(CC(C)NCCc2cccc(Cl)c2)cc1)NCCc1cccc(Cl)c1 (stereo unspecified) | 0.84 | 2.45 | -1.1
COc1ccc(CNC2Cc3ccccc3C2)cc1-c1ccc(S(=O)(=O)NCc2ccccc2)s1 | 6.85 | 4.6 | 4.36
COc1ccc(CNCc2ccccc2)cc1-c1ccc(S(=O)(=O)NCCN2CCCC2)cc1 | 2.89 | 1.76 | -2.76
N#Cc1cc([N+](=O)[O-])ccc1-n1nc(C(N)=O)n(Cc2cccc(F)c2)c1=S | 11.3 | 8.94 | 5.66
O=C(Nc1ccc(OC2CCN(Cc3ccccc3)C2)c(Cl)c1)c1ccsc1 (stereo unspecified) | 1.05 | 2.26 | 2.75
O=c1cc(NCCCNCc2cn(S(=O)(=O)c3ccccc3)c3ccccc23)[nH]c2ccccc12 | -0.4 | -0.55 | -0.88

Structure (SMILES) | inhibition [1] [%] | inhibition [2] [%] | inhibition [3] [%]
CCc1nc2nc(C)cc(Nc3ccc(F)c(Cl)c3)n2n1 | -2.16 | -3.69 | -1.67
Cc1cccc(-c2nc3[nH]c(=O)cc(NC(=O)C(C)C)n3n2)c1 | -2.8 | -2.49 | -1.3
COCCN(C)CCCOc1cc2c(cc1OC)ncn2-c1cc(OCc2ccccc2C(F)(F)F)c(C(N)=O)s1 | 2.27 | 4.55 | 1.49
FC(F)(F)c1ccc2[nH]ccc(=NN=Cc3cccnc3)c2c1 | 1.46 | 1.75 | 5.22
Cc1ccccc1OCC(=O)Nc1ccc(-c2nc3cc4ccccc4cc3[nH]2)cc1 | 7.32 | 3.71 | 4.05
O=C(Nc1cccc(-c2ccc(-c3nc4cc(F)ccc4[nH]3)s2)c1)c1ccncc1 | 6.59 | 5.83 | 3.32
CC(C)c1ccc(NC(=O)NCC2CCCN(CCCCCNC(=O)/C=C/c3ccc(Cl)c(Cl)c3)C2)cc1 (stereo unspecified) | 2.73 | 1.74 | 2.62
COCCN(C(=O)Cc1cccs1)C(C(=O)NCc1ccc(OC)cc1)c1ccc(C(C)C)cc1 (stereo unspecified) | 2.96 | -3.02 | -0.76
Cc1cnc(Nc2ccccc2)nc1N[C@@H](CCCN)C(=O)Nc1ccccc1 | -1.01 | -0.2 | -0.3
CCCCCCCN(Cc1ccc(OC(C)(C)C(=O)OCC)cc1)C(=O)Nc1ccc(Cl)cc1OCC | 3.65 | 0.95 | 3.11
COc1ccc(NC(=O)c2ccc(-c3nc(-c4ccc(Cl)cc4)cs3)cc2)cc1N1CCN(C)CC1 | 0.97 | 0.94 | 0.9
COc1ccc2[nH]ccc(=NN=Cc3cccc(Cl)c3)c2c1 | 15.1 | 14.8 | 11.7
COc1cccc(OC2CCN(C(=O)c3cc(C(C)(C)C)nn3Cc3ccccc3)CC2)c1 | 1.4 | 0.53 | 1.38
O=C(NCc1ccc(Cl)c(Cl)c1)c1ccc(C2CCN(Cc3ccc4[nH]cnc4c3)CC2)cc1 | 2.71 | 1.42 | 0.28
Cc1cc(CNC(=O)[C@H](CC2CCCCC2)Nc2ccc(C#N)c3ccccc23)c(C(F)(F)F)o1 | 1.15 | 1.57 | -1.16
O=C(NCC1CCN(Cc2ccsc2)C1)c1cc(-c2cccc(C(F)(F)F)c2)cs1 (stereo unspecified) | 1.96 | 0.91 | 3.66
